Assay outcomes: PubChem, several laboratories
Shown are actives, neighbours in structure and some others; about 5.4% of the full set was active somewhere.
GAA850 FXN act: frataxin GAA850 promoter activation; 360,000 compounds, 0.56% hits; HEK293 lucGAA850 FXN promoter luciferase reporter, 24 h; percent of 10 µM SAHA response; AID 540364; activation, % at 6 µM;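 active means activation above the average of all compounds screened plus 3 SD, cutoff fixed separately per campaign, cut at about 7.5% in these data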;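 further: 0% = DMSO wells and 100% = 10 µM SAHA wells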
DAX1 inh: NR0B1 (DAX1) inhibition. P51843. HEK293 Gal4-DAX1 luciferase reporter, luminescence. inhibition, % at 6.75 µM. 340,000 compounds, 0.99% hits;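 active means inhibition above the mean over all tested compounds plus 3 SD, cut at about 4.2% in these data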;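 further: 0% = DAX1-transfected cells with DMSO and 100% = empty-vector control cells with DMSO; inhibition shows as a rise in luminescence from relieved DAX1 repression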
Target sequence (P51843 207-470 limits assumed): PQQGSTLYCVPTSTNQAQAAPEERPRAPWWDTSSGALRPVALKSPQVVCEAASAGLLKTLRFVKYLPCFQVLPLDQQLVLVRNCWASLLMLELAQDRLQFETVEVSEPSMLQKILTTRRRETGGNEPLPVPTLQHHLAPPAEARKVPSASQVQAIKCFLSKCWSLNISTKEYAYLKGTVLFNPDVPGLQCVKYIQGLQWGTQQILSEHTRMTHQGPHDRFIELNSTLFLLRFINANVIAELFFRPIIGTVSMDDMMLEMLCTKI
HSF1 inh: HSF1 inhibition; AID 2098; 300,000 compounds, 0.77% hits; activity change, negative = inhibition, % at 7.5 µM (by protocol); NIH3T3-HGL HSE-luciferase, MG132-induced, luminescence 8 h; active compounds read low;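 active means more than half of replicate wells show activity change below -50%, luminescence cut by over half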;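 further: luciferase reports HSF-1 transcriptional activity via heat shock element; 0% = median of DMSO wells and -100% = zero luminescence signal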
AHR act: activates the human aryl hydrocarbon receptor; AHR-responsive luciferase reporter cells, luminescence; 320,000 compounds, 2.5% hits; AID 2796; activation, % at 5 µM; in the data active means activation above about 47%;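 further: 0% = vehicle wells and 100% = reference agonist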
HSF-1 act: increases HSF-1 driven luciferase reporter signal | NIH3T3-HGL HSF-1 luciferase reporter, MG132, 8 h; 100% = twice DMSO control signal | activation, % at 9 µM | 300,000 compounds, 1.7% hits | AID 504408;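 active means mean replicate activation of at least 50% with a set share of replicates each reaching 50%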;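 further: 0% = median of the neutral control wells and 100% = twice that signal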
Active calls of the source: *.

How did COc1ccc(NC(=O)Nc2nnc([C@H]3C[C@H](O)[C@@H](CO)O3)s2)cc1 do in these assays?
GAA850 FXN act: 0.2

What do the screens show for `Cc1ccc(C)c(CN2CCC(CNC(=O)Nc3ccc(Cl)cc3)CC2)c1`?
GAA850 FXN act: 1.0; DAX1 inh: 6.2*; HSF1 inh: -7.8; AHR act: 1.5; HSF-1 act: 3.8

Results for O=C(NC(=S)Nc1cc(-c2nc3ccccc3[nH]2)ccc1Cl)c1ccc2c(c1)OCO2 ?
GAA850 FXN act: 1.5; DAX1 inh: 0.5; HSF1 inh: -23.1; AHR act: 83.6*; HSF-1 act: -15.4

Results for O=C(NC(C(=O)c1ccccc1)N1CCCCC1)c1ccccc1 (centres undefined) ?
GAA850 FXN act: 3.5; DAX1 inh: 3.4; HSF1 inh: 31.4; AHR act: -1.0; HSF-1 act: 81.9*

How did CCn1c(=O)c(C(=O)NCc2cccnc2)c(O)c2ccccc21 do in these assays?
GAA850 FXN act: 1.6; DAX1 inh: 0.8; HSF1 inh: 2.5; AHR act: 55.9*; HSF-1 act: 9.0

What do the screens show for `Cc1nc2ccc(NC(=O)c3ccc(Cl)s3)cc2s1`?
GAA850 FXN act: 4.3; DAX1 inh: 4.9*; HSF1 inh: 24.8; AHR act: 0.8; HSF-1 act: 33.8

Results for CCOc1ccccc1NC(=O)CN(c1ccc(OC)cc1OC)S(=O)(=O)c1ccccc1[N+](=O)[O-] ?
GAA850 FXN act: 1.3; DAX1 inh: -0.9; HSF1 inh: 7.6; AHR act: 13.3; HSF-1 act: 7.2

Results for CC(=O)NCCC(=O)Nc1cc(S(=O)(=O)N2CCOCC2)ccc1Oc1ccccc1 ?
GAA850 FXN act: -1.0; DAX1 inh: 0.3; HSF1 inh: 1.2; AHR act: 0.9; HSF-1 act: -8.9

Results for COc1ccccc1N1CCN(C(=O)c2ccc(Cn3c(=O)[nH]c4ccsc4c3=O)cc2)CC1 ?
GAA850 FXN act: 1.5; DAX1 inh: -1.1; HSF1 inh: 7.0; AHR act: -0.1; HSF-1 act: 4.4

What do the screens show for `Cc1ccc(C2=Nc3ccccc3SC(c3cccc([N+](=O)[O-])c3)C2)cc1` (centres undefined)?
GAA850 FXN act: 5.7; DAX1 inh: 0.8; HSF1 inh: 38.0; AHR act: 5.8; HSF-1 act: 67.4*

What do the screens show for `COc1cccc(NC(=O)c2cc3ccccc3o/c2=N\O)c1`?
GAA850 FXN act: 1.7; DAX1 inh: -3.5; HSF1 inh: 43.7; AHR act: -0.3; HSF-1 act: inconclusive

What do the screens show for `CCOCCc1nnc(NC(=O)c2cccs2)s1`?
GAA850 FXN act: 1.3; DAX1 inh: 3.0; HSF1 inh: -5.2; AHR act: 74.0*; HSF-1 act: 2.6

How did O=C(/C=C/c1cccs1)Nc1ccncc1 do in these assays?
GAA850 FXN act: 3.2; DAX1 inh: -0.3; HSF1 inh: 6.6; AHR act: 10.7; HSF-1 act: 16.0

What do the screens show for `CCOC(=O)c1[nH]c2ccc(F)cc2c1NC(=O)c1ccccc1C(=O)O`?
GAA850 FXN act: 3.5; DAX1 inh: 2.4; HSF1 inh: 3.1; HSF-1 act: 11.7

What do the screens show for `CN(C)CCOC(=O)/C(=C/c1cn(C)c2ccccc12)NC(=O)c1ccccc1`?
GAA850 FXN act: 0.5; DAX1 inh: 2.0; HSF1 inh: -6.8; AHR act: 63.0*; HSF-1 act: -1.6

What do the screens show for `COc1ccc(C)cc1NC(=O)CNC(c1ccccc1)c1ccccc1`?
GAA850 FXN act: 0.6; DAX1 inh: -0.7; HSF1 inh: -6.9; AHR act: 8.4; HSF-1 act: 4.4

What do the screens show for `COc1ccc(-c2noc(CCCC(=O)Nc3ccc(C(N)=O)cc3)n2)cc1OC`?
GAA850 FXN act: -0.3; DAX1 inh: -0.4; HSF1 inh: 3.1; AHR act: 1.1; HSF-1 act: 38.1

Results for COc1cccc(N(CC(=O)Nc2cccnc2)S(C)(=O)=O)c1 ?
GAA850 FXN act: 0.0; DAX1 inh: 2.3; HSF1 inh: -80.8*; AHR act: 2.7; HSF-1 act: -85.0

Results for ON=C1c2ccccc2-c2ccc(Br)cc21 ?
GAA850 FXN act: 0.9; DAX1 inh: -0.3

What do the screens show for `O=C(CN(C1CCCCC1)S(=O)(=O)c1ccc(F)cc1)NCC1CCCO1` (centres undefined)?
GAA850 FXN act: 11.8*; DAX1 inh: 0.1

What do the screens show for `Cc1ccc(C(=O)Nc2ncc(Cc3ccccc3)s2)o1`?
GAA850 FXN act: 0.2; DAX1 inh: -0.9; HSF1 inh: 22.7; AHR act: 40.9; HSF-1 act: 53.6*

Results for c1coc(-c2cnc3ccccc3n2)c1 ?
GAA850 FXN act: 2.8; DAX1 inh: 4.4*

What do the screens show for `COc1cccc(OCc2cc(C(=O)N(Cc3nccn3C)C(C)C)no2)c1`?
GAA850 FXN act: -1.0; DAX1 inh: -0.4; HSF1 inh: 1.8; AHR act: 0.7; HSF-1 act: 0.8

Results for O=c1[nH]c(CSc2ncnc3sccc23)nc2ccccc12 ?
GAA850 FXN act: 5.8; DAX1 inh: 0.8; HSF1 inh: 29.8; AHR act: 10.0; HSF-1 act: 56.1*

What do the screens show for `CS(=O)(=O)NCCNc1ccc(C(F)(F)F)cc1[N+](=O)[O-]`?
GAA850 FXN act: 2.4; DAX1 inh: 0.6; AHR act: 2.1

Results for CN(C)c1ccc(/C=N/NC(=O)C2COc3ccccc3O2)o1 (centres undefined) ?
GAA850 FXN act: 0.3; DAX1 inh: 0.3; HSF1 inh: -78.0*; AHR act: 3.1; HSF-1 act: -83.9

What do the screens show for `COc1ccccc1CNC(=O)c1ccc(NS(C)(=O)=O)cc1`?
GAA850 FXN act: 0.0; DAX1 inh: -0.2; HSF1 inh: 10.2; AHR act: 0.4; HSF-1 act: -18.4

What do the screens show for `CCOC(=O)c1c(C)[nH]c(C(=O)COC(=O)C2=NNC(=O)CC2)c1C`?
GAA850 FXN act: 3.0; DAX1 inh: -0.2; HSF1 inh: -78.1*; AHR act: 2.1; HSF-1 act: -82.7

What do the screens show for `Cc1ccc([N+](=O)[O-])cc1NC(=O)c1ccc(-c2ccccc2)cc1`?
GAA850 FXN act: -3.3; DAX1 inh: -0.2; HSF1 inh: -0.4; AHR act: 67.1*; HSF-1 act: -0.8

How did COc1ccc(/C=C/C(=O)c2ccc[nH]2)cc1OC do in these assays?
GAA850 FXN act: 2.1; DAX1 inh: 2.9; HSF1 inh: 33.2; AHR act: 12.0; HSF-1 act: 61.6*

How did COC(=O)c1cn[nH]c1NC(=S)Nc1ccc(Cl)c(Cl)c1 do in these assays?
GAA850 FXN act: -1.3; DAX1 inh: 1.7; HSF1 inh: -60.4*; AHR act: 48.5*; HSF-1 act: -67.1

How did COc1cccc2c1OCC/C2=N\NC(=O)COc1ccccc1C do in these assays?
GAA850 FXN act: 1.4; DAX1 inh: 1.6; HSF1 inh: 3.2; AHR act: 47.9*; HSF-1 act: 13.7

What do the screens show for `Cc1cc(=O)oc2cc(OCC(=O)Nc3ccccc3C(N)=O)c(Cl)cc12`?
GAA850 FXN act: 0.1; DAX1 inh: 1.2; HSF1 inh: 5.2; AHR act: 1.7; HSF-1 act: 15.5

Results for CSc1ccccc1C(=O)OCC(=O)NC1CCCCCCC1 ?
GAA850 FXN act: -0.2; DAX1 inh: 0.0
